Methyltransferases: Primary Screen for Target Class Profiling of Small Molecule Inhibitors of Methyltransferases. calls only at 40 µM. purified enzyme, MTase-Glo SAH luminescence; active compounds read low. 25,000 compounds, 3.9% hits; call rule not given here
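Each enzyme was assayed with SAM and its substrate. SAH formation detected by MTase-Glo luminescence; single-point 40 uM screen[…].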
Active calls of the source: *; i = inactive; + = active, no number; ! = not active in a repeat. The full list was thinned out, with hits kept by preference. On the % scale 0 is the no-effect control and ±100 the full control effect.

SMILES | Methyltransferases
CC(C)NC(=O)c1ccc2c(=O)n(C(C)C)c3nn(Cc4ccc(F)cc4Cl)c(=O)n3c2c1 | i
CCCn1c(=O)c2ccc(C(=O)NC(C)CC)cc2n2c(SCC(=O)c3ccc(OC)cc3)nnc12 (configuration not stated) | i
CCCn1c(=O)c2ccc(C(=O)NCC(C)C)cc2n2c(=O)n(CC(=O)Nc3ccc(F)cc3)nc12 | i
CCC(C)NC(=O)N1CC(c2nc(CCOCC3CCOCC3)no2)C1 (configuration not stated) | i
CC1(C(=O)NC2CCCCC2)Cc2ccccc2C(=O)N1C1CCCCCC1 (configuration not stated) | i
COc1cccc(OCCCN)c1-c1cc(Nc2cnc(C#N)cn2)n[nH]1 | i
Cc1cccc(CN2C(=O)c3cc4ccccc4n3CC2(C)C(=O)NCc2ccccc2)c1 (configuration not stated) | i
CCCC1c2cccn2CCN1C(=O)Nc1cccc(C)c1C (configuration not stated) | i
COc1ccc(CCN2C(=O)c3cc4ccccc4n3CC2(C)C(=O)NCc2ccccc2OC)c(OC)c1 (configuration not stated) | i
CC(C)CCNC(=O)C1(C)Cn2c(cc3ccccc32)C(=O)N1Cc1ccc(N(C)C)cc1 (configuration not stated) | i
CC(CN(C)C)CN1c2ccccc2CCc2ccccc21 (configuration not stated) | i
CN1C(=O)c2cc(NC(=O)c3ccccc3F)ccc2N2CCN=C12 | i
Fc1ccc(C(OCCCc2cnc[nH]2)c2ccc(F)cc2)cc1 | +
COCCOC(=O)C1=C(C)NC(C)=C(C(=O)OC(C)C)C1c1cccc([N+](=O)[O-])c1 (configuration not stated) | i
COCCCNC(=O)c1cnc2c(c1)N(C(=O)Cc1cn(C)c3ccccc13)CCC2 | i
CCC(C)NC(=O)c1ccc2c(=O)n(CC(C)C)c3nn(CC(=O)c4ccccc4)c(=O)n3c2c1 (configuration not stated) | i
CCCNC(=O)NCCc1ncc(C)n1CC1CC1 | i
N#Cc1ccc(N2N=C3c4ccc(C(=O)O)cc4CC[C@@H]3[C@@H]2C2CCCC2)cc1Cl | +
Cc1ccc(N2C(=O)c3cc4sccc4n3CC2(C)C(=O)NC2CCCC(C)C2C)cc1C (configuration not stated) | i
C=C1CC[C@@H]2[C@](C)(CO)[C@H](O[C@@H]3O[C@H](CO)[C@@H](O)[C@H](O)[C@H]3O)CC[C@@]2(C)[C@@H]1C/C=C1/C(=O)OC[C@H]1O | i
NC(=O)c1cccc2cn(-c3ccc(C4CCCNC4)cc3)nc12 (configuration not stated) | +
COCCCN1C(=O)c2ccc(-c3ccccc3)n2CC1(C)C(=O)NC1CCCCCCC1 (configuration not stated) | i
O=c1cc(O)cc(/C=C/c2ccc(O)c(O)c2)o1 | +
CC(CN1C(=O)c2ccc(-c3ccco3)n2CC1(C)C(=O)NC1CCCCC1)c1ccccc1 (configuration not stated) | i
Cc1nc2c3ccccc3n3c(CCCC(=O)NC4CCN(Cc5ccccc5)CC4)nnc3n2n1 | i
SMILES | Methyltransferases
O=C(CCc1nnc2n(CCc3ccccc3)c(=O)c3ccccc3n12)NCCCN1CCCCC1 | +
Cc1cnc(C2CC2)n1C1CCCN(C(=O)c2ccoc2)C1 (configuration not stated) | i
CC(C)n1c(=O)c2ccc(C(=O)NC3CCCC3)cc2n2c(=O)n(CC(=O)c3ccccc3)nc12 | i
CC1=C2C3OC(=O)C(C)C3(O)CCC2(C)CCC1=O (configuration not stated) | i
Cc1cnc(CC2CCCN(S(=O)(=O)c3ccccc3)C2)n1CC1CC1 (configuration not stated) | i
Cc1cc2c(cc3n2CC(C)(C(=O)NC2CCCCCC2)N(c2cccc(Cl)c2C)C3=O)o1 (configuration not stated) | i
Cc1ccc(NS(=O)(=O)c2cc3[nH]c(=O)[nH]c3cc2C)cc1 | i
COc1cc(/C=C2\CCCN([C@@H](C)c3ccc(F)cc3)C2=O)ccc1-n1cnc(C)c1 | +
CCC(C)NC(=O)c1ccc2c(=O)n(CC(C)C)c3nn(CC(=O)NCc4ccccc4)c(=O)n3c2c1 (configuration not stated) | i
O=C(NCc1ccccc1Cn1cccn1)c1ccc2cccc(F)c2n1 | i
CCC(C)NC(=O)c1ccc2c(=O)n(C)c3nn(CC(=O)NCc4ccc(C)cc4)c(=O)n3c2c1 (configuration not stated) | i
CCCN1C(=O)c2c(C(=O)NCc3ccc(OCC)cc3)ncn2CC1(C)C(=O)NCCC(C)C (configuration not stated) | i
CC(C)Oc1ccc(CNC(=O)c2cc3n(n2)CC(C)(C(=O)NC2CCCCC2)N(C)C3=O)cc1 (configuration not stated) | i
C=CC(=O)N1CCN(C(=O)c2cc(-c3cc(Cl)ccc3Cl)c(Cl)cc2OC)CC1 | +
CC(C)=CC/C=C(/C)[C@H]1CC[C@]2(C)[C@@H]1[C@H](O)CC1[C@@]3(C)CC[C@H](O)C(C)(C)[C@@H]3[C@@H](O[C@@H]3O[C@H](CO)[C@@H](O)[C@H](O)[C@H]3O[C@@H]3O[C@@H](C)[C@H](O)[C@@H](O)[C@H]3O)C[C@]12C (some centres not stated) | i
COc1ccc(NC(=O)Cn2c(=O)oc3cc(S(=O)(=O)N4CCCC4)ccc32)cc1 | i
O=C1Nc2ccc(Cl)cc2[C@@](C#CC2CC2)(C(F)(F)F)O1 | +!
CCC(C)NC(=O)c1ccc2c(=O)n(C)c3nnc(SCC(N)=O)n3c2c1 (configuration not stated) | i
COc1ccc(CCN(C)CCc2ccc(OC)c(OC)c2)cc1OC | i
Cn1c(=O)n(C)c2cc(S(=O)(=O)Nc3ccc(Cl)cc3)ccc21 | i
Cc1ccc(C)c(S(=O)(=O)c2nnn3c2nc(N2CCCC2)c2ccccc23)c1 | i
CCCn1c(C)cnc1CCNC(=O)CC1CCN(C(C)=O)CC1 | i
O=C(CSc1nnc2n(Cc3ccc(F)cc3)c(=O)c3ccccc3n12)Nc1ccc(Cl)cc1 | i
O=C(CSc1nnc2n(Cc3ccccc3)c(=O)c3ccccc3n12)Nc1ccccc1F | i
Cc1ccc(Cn2c(=O)c3ccc(C(=O)NCC(C)C)cc3n3c(=O)n(Cc4ccc(F)cc4)nc23)cc1 | i
SMILES | Methyltransferases
Cc1ccc(NC2=CC(=O)c3sc(C)nc3C2=O)cc1 | +
CC1(O)CC(O)C2C(C(=O)O)=COC(OC3OC(CO)C(O)C(O)C3OC(=O)/C=C/c3ccc(O)cc3)C21 (configuration not stated) | i
CC1(C(=O)NC2CCCC2)Cn2c(nc3ccccc32)C(=O)N1Cc1ccc2c(c1)OCO2 (configuration not stated) | i
O=C(Nc1ccccc1Cl)c1cnc2ccc(C3CCNCC3)cn12 | i
O=c1[nH]c2ccc(S(=O)(=O)N(CCO)CCO)cc2[nH]1 | i
CC(=O)N1CCN(C(=O)c2ccc3oc(-c4ccccn4)nc3c2)CC1 | i

Bioassay records (PubChem BioAssay)
